Experimental data published in the supplement of paper PMC6555819.

Experiments:
Assay in all cases: PBM binding z-score (relative to random genomic background probes); higher = stronger binding; sequences stand for … in GC…GCGATTGACAGCGTAGAATGAAGG
[1] = system: PPARg:RXRa DBDmut IVT, anti-RXR (DBD mutation: RXRa K156A/R161A, NR concentration 270 nM, RXRa partner concentration 90 nM)
Outline: (§1)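 Custom Agilent 4×180K protein-binding microarrays carried double-stranded probes, each with a 34-nt variable region. These regions held direct-repeat seeds, single-nucleotide variants, half-site ablations and random human genomic background sequences. Ligand-free nuclear receptor dimers were incubated on the arrays for 1 h, antibodies against each partner (one per run) detected binding, and scanned fluorescence was regression-normalized. Binding z-scores take the random background probes as reference.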

[2] = system: PPARg:RXRa IVT, anti-PPARg (NR concentration 270 nM, RXRa partner concentration 90 nM)
Outline: as §1

[3] = system: PPARg DBDmut:RXRa IVT, anti-PPARg (DBD mutation: PPARg1 K132A/R137A, NR concentration 270 nM, RXRa partner concentration 90 nM)
Outline: as §1

[4] = system: PPARg DBDmut IVT, anti-PPARg (DBD mutation: PPARg1 K132A/R137A, NR concentration 270 nM)
Outline: as §1

[5] = system: PPARg homodimer (NR concentration 180 nM)
Outline: as §1

[6] = system: PXR:RXRa (NR concentration 270 nM, RXRa partner concentration 90 nM)
Outline: as §1

[7] = system: PXR homodimer (NR concentration 270 nM)
Outline: as §1

[8] = system: RARa:RXR (NR concentration 270 nM, RXRa partner concentration 90 nM)
Outline: as §1

[9] = system: RARa homodimer (NR concentration 270 nM)
Outline: as §1

[10] = system: RARb:RXRa (NR concentration 270 nM, RXRa partner concentration 90 nM)
Outline: as §1

[11] = system: RARb homodimer (NR concentration 270 nM)
Outline: as §1

[12] = system: RARg:RXRa (NR concentration 270 nM, RXRa partner concentration 90 nM)
Outline: as §1

[13] = system: RARg homodimer (NR concentration 270 nM)
Outline: as §1

[14] = system: RXRa DBDmut IVT, anti-RXR (DBD mutation: RXRa K156A/R161A, NR concentration 90 nM)
Outline: as §1

[15] = system: THRa:RXRa (NR concentration 90 nM, RXRa partner concentration 90 nM)
Outline: as §1

[16] = system: THRa homodimer (NR concentration 90 nM)
Outline: as §1

[17] = system: VDR homodimer (NR concentration 270 nM)
Outline: as §1

[18] = system: RXRa homodimer (NR concentration 180 nM)
Outline: as §1

[19] = system: VDR:RXRa (NR concentration 270 nM, RXRa partner concentration 90 nM)
Outline: as §1

CCTACTGGGCCATGAAAGGTCATTGATTCAGTGA
PBM binding z-score [1]: 4.45
PBM binding z-score [2]: 4.58
PBM binding z-score [3]: 0.322
PBM binding z-score [4]: 0.328
PBM binding z-score [5]: 3.71
PBM binding z-score [6]: 5.2
PBM binding z-score [7]: 1.71
PBM binding z-score [8]: 5.37
PBM binding z-score [9]: 1.41
PBM binding z-score [10]: 3.62
PBM binding z-score [11]: 4.4
PBM binding z-score [12]: 4.23
PBM binding z-score [13]: 3.85
PBM binding z-score [14]: 0.456
PBM binding z-score [15]: 3.58
PBM binding z-score [16]: 0.811
PBM binding z-score [17]: 2.39

CCTAGCAGGCGAGGGTCACTCAAGCATTTCGCTT
PBM binding z-score [1]: 0.277
PBM binding z-score [2]: 0.13
PBM binding z-score [3]: -1.61
PBM binding z-score [4]: -1.34
PBM binding z-score [5]: 0.73
PBM binding z-score [6]: 1.63
PBM binding z-score [7]: -0.241
PBM binding z-score [8]: 2.62
PBM binding z-score [9]: -0.425
PBM binding z-score [10]: 2.29
PBM binding z-score [11]: 2.36
PBM binding z-score [12]: 2.77
PBM binding z-score [13]: 1.69
PBM binding z-score [14]: 0.212
PBM binding z-score [15]: 1.79
PBM binding z-score [16]: -0.42
PBM binding z-score [17]: 0.128

CCTTACGGGTCCCTGACAGGTTATAGCATTTGGA
PBM binding z-score [1]: -0.486
PBM binding z-score [2]: -0.544
PBM binding z-score [3]: -1.04
PBM binding z-score [4]: -1.23
PBM binding z-score [5]: 0.149
PBM binding z-score [6]: -0.106
PBM binding z-score [7]: -0.274
PBM binding z-score [8]: -0.0622
PBM binding z-score [9]: 0.466
PBM binding z-score [10]: 0.205
PBM binding z-score [11]: 0.357
PBM binding z-score [13]: 0.233
PBM binding z-score [14]: -0.553
PBM binding z-score [18]: 0.295
PBM binding z-score [15]: 0.389
PBM binding z-score [16]: -0.0756
PBM binding z-score [19]: -0.165
PBM binding z-score [17]: 0.0432

CCCACTGGGCCATTCAGAGGTCATTGATCATATG
PBM binding z-score [1]: 3.42
PBM binding z-score [2]: 4.55
PBM binding z-score [3]: 0.045
PBM binding z-score [4]: -0.746
PBM binding z-score [5]: 1.93
PBM binding z-score [6]: 4.67
PBM binding z-score [7]: 2
PBM binding z-score [8]: 4.2
PBM binding z-score [9]: 0.72
PBM binding z-score [10]: 2.96
PBM binding z-score [11]: 4.3
PBM binding z-score [12]: 4.48
PBM binding z-score [13]: 3.31
PBM binding z-score [14]: 0.382
PBM binding z-score [15]: 3.43
PBM binding z-score [16]: 1.52
PBM binding z-score [17]: 3.25

CCTACTGGGCCAAGGTCATTGAGCAGTCAAAGCA
PBM binding z-score [1]: 3.78
PBM binding z-score [2]: 4.64
PBM binding z-score [3]: 0.0966
PBM binding z-score [4]: 0.249
PBM binding z-score [5]: 1.29
PBM binding z-score [6]: 3.5
PBM binding z-score [7]: 1.2
PBM binding z-score [8]: 3.64
PBM binding z-score [9]: -0.199
PBM binding z-score [10]: 3.21
PBM binding z-score [11]: 3.03
PBM binding z-score [13]: 3.23
PBM binding z-score [14]: 1.23
PBM binding z-score [18]: 3.66
PBM binding z-score [15]: 3.23
PBM binding z-score [16]: 2.18
PBM binding z-score [19]: 3.07
PBM binding z-score [17]: 2.65

TGAATGACGTTAAAGATCAGGGAACGTGGCGTCG
PBM binding z-score [1]: -1.13
PBM binding z-score [2]: 0.0329
PBM binding z-score [3]: 0.97
PBM binding z-score [4]: 0.284
PBM binding z-score [5]: -0.272
PBM binding z-score [6]: -0.444
PBM binding z-score [7]: -0.0558
PBM binding z-score [8]: -0.209
PBM binding z-score [9]: 0.184
PBM binding z-score [10]: -0.171
PBM binding z-score [11]: -0.807
PBM binding z-score [12]: 0.00646
PBM binding z-score [13]: 0.113
PBM binding z-score [14]: -0.922
PBM binding z-score [15]: -0.478
PBM binding z-score [16]: -0.747
PBM binding z-score [17]: -0.61

CTCGAAAGGGCGTGCTCAGGTGAGTATACCAAAC
PBM binding z-score [1]: -0.316
PBM binding z-score [2]: 0.335
PBM binding z-score [3]: -0.537
PBM binding z-score [4]: -0.0248
PBM binding z-score [5]: -0.194
PBM binding z-score [6]: -0.0546
PBM binding z-score [7]: 0.0968
PBM binding z-score [8]: 0.278
PBM binding z-score [9]: -0.187
PBM binding z-score [10]: 1.37
PBM binding z-score [11]: 0.741
PBM binding z-score [12]: 0.917
PBM binding z-score [13]: 0.829
PBM binding z-score [14]: 0.316
PBM binding z-score [15]: 2.23
PBM binding z-score [16]: 0.261
PBM binding z-score [17]: -0.046

GCTCGGAGGACAAGGTCACAGCTTTGTCCGTAGA
PBM binding z-score [1]: 0.831
PBM binding z-score [2]: 3.16
PBM binding z-score [3]: 0.822
PBM binding z-score [4]: -0.625
PBM binding z-score [5]: 2.33
PBM binding z-score [6]: 3.9
PBM binding z-score [7]: 0.00215
PBM binding z-score [8]: 4.35
PBM binding z-score [9]: 0.243
PBM binding z-score [10]: 4.21
PBM binding z-score [11]: 3.72
PBM binding z-score [12]: 4.76
PBM binding z-score [13]: 4.75
PBM binding z-score [14]: 1.17
PBM binding z-score [15]: 3.79
PBM binding z-score [16]: 3.04
PBM binding z-score [17]: 1.96

CGTCAAAGTTCAAGCTAACGTAACAGAAAGCAGC
PBM binding z-score [1]: 0.497
PBM binding z-score [2]: 1.77
PBM binding z-score [3]: 1.34
PBM binding z-score [4]: 1.15
PBM binding z-score [5]: 3.13
PBM binding z-score [6]: 4.47
PBM binding z-score [7]: 2.52
PBM binding z-score [8]: 3.3
PBM binding z-score [9]: 2.21
PBM binding z-score [10]: 5.24
PBM binding z-score [11]: 3.86
PBM binding z-score [12]: 5.65
PBM binding z-score [13]: 6.4
PBM binding z-score [14]: 4.63
PBM binding z-score [15]: 1.86
PBM binding z-score [16]: -0.403
PBM binding z-score [17]: 3.69

GATACACGGTCAAGGCCAGAGTACGCGTATTGAT
PBM binding z-score [1]: 0.208
PBM binding z-score [2]: 0.594
PBM binding z-score [3]: -0.0876
PBM binding z-score [4]: -0.79
PBM binding z-score [5]: -0.507
PBM binding z-score [6]: 0.00631
PBM binding z-score [7]: -0.314
PBM binding z-score [8]: -0.159
PBM binding z-score [9]: -0.63
PBM binding z-score [10]: 2.67
PBM binding z-score [11]: 1.73
PBM binding z-score [12]: 1.54
PBM binding z-score [13]: 2.53
PBM binding z-score [14]: -0.0133
PBM binding z-score [15]: 0.429
PBM binding z-score [16]: -0.515
PBM binding z-score [17]: 0.324

TAGCCTAGGTCATTGGGCCAGTATAGTACGCATC
PBM binding z-score [1]: 2.86
PBM binding z-score [2]: 3.89
PBM binding z-score [3]: 0.41
PBM binding z-score [4]: 0.0888
PBM binding z-score [5]: 0.963
PBM binding z-score [6]: 1.58
PBM binding z-score [7]: -0.104
PBM binding z-score [8]: 2.17
PBM binding z-score [9]: -0.237
PBM binding z-score [10]: 3.59
PBM binding z-score [11]: 3
PBM binding z-score [13]: 4.22
PBM binding z-score [14]: 1.6
PBM binding z-score [18]: 2.73
PBM binding z-score [15]: 2.83
PBM binding z-score [16]: 0.768
PBM binding z-score [19]: 2.11
PBM binding z-score [17]: 0.954

CCTACTGGGCCATACAGAGGTCATTGATCATATG
PBM binding z-score [1]: 4.36
PBM binding z-score [2]: 4.21
PBM binding z-score [3]: 1.03
PBM binding z-score [4]: 0.445
PBM binding z-score [5]: 4.53
PBM binding z-score [6]: 5.28
PBM binding z-score [7]: 2.92
PBM binding z-score [8]: 5.24
PBM binding z-score [9]: 1.8
PBM binding z-score [10]: 3.12
PBM binding z-score [11]: 3.98
PBM binding z-score [12]: 4.45
PBM binding z-score [13]: 3.22
PBM binding z-score [14]: 0.759
PBM binding z-score [15]: 3.15
PBM binding z-score [16]: 1.47
PBM binding z-score [17]: 4.19

CCTACGGGGCCAAGGTCATTGATCAGTCAAAGCA
PBM binding z-score [1]: 0.0794
PBM binding z-score [2]: 1.73
PBM binding z-score [3]: -1.66
PBM binding z-score [4]: -0.738
PBM binding z-score [5]: 2.31
PBM binding z-score [6]: 3.58
PBM binding z-score [7]: 0.818
PBM binding z-score [8]: 3.78
PBM binding z-score [9]: -0.181
PBM binding z-score [10]: 3.57
PBM binding z-score [11]: 3.51
PBM binding z-score [12]: 4.02
PBM binding z-score [13]: 3.77
PBM binding z-score [14]: 1.21
PBM binding z-score [15]: 3.47
PBM binding z-score [16]: 2.04
PBM binding z-score [17]: 3.09

CAAACTAGGTCACAGAGGTTAAAGTCCGTGCGTA
PBM binding z-score [1]: 8.23
PBM binding z-score [2]: 9.05
PBM binding z-score [3]: 7.06
PBM binding z-score [4]: 4.73
PBM binding z-score [5]: 2.92
PBM binding z-score [6]: 4.74
PBM binding z-score [7]: 3.84
PBM binding z-score [8]: 4.65
PBM binding z-score [9]: 1.69
PBM binding z-score [10]: 4.62
PBM binding z-score [11]: 4.34
PBM binding z-score [12]: 5.36
PBM binding z-score [13]: 5.64
PBM binding z-score [14]: 2.38
PBM binding z-score [15]: 4.12
PBM binding z-score [16]: 2.1
PBM binding z-score [17]: 3.13
